Screens as filed in PubChem BioAssay.
sEH act = soluble epoxide hydrolase (human) activation. activation, % at 2 µM. P34913. hit rate 0.04% among 91,000. purified human sEH enzymatic activity, activator screen; in the data active means activation above about 37%
Target sequence (P34913 whole entry, looked up): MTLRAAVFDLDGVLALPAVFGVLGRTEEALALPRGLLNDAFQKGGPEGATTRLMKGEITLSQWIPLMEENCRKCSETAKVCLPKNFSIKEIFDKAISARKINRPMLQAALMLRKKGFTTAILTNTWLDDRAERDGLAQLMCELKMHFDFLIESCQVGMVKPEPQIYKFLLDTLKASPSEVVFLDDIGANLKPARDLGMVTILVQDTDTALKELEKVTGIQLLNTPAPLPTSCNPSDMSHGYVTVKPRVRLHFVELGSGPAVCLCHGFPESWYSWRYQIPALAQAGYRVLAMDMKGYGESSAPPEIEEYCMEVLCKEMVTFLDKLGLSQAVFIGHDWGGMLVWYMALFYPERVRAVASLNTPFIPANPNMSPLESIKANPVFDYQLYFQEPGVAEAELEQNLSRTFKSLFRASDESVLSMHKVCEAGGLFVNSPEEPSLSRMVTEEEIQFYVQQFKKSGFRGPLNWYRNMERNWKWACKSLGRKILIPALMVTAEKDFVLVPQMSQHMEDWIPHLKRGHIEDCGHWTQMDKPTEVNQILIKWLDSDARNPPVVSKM
sEH inh = soluble epoxide hydrolase (human) inhibition; P34913; recombinant human sEH enzymatic activity assay; inhibition, % at 2 µM; hit rate 0.34% among 91,000; AID 707; in the data active means inhibition above about 80%
Phagocyt inh = blocks phagocytosis by macrophages. inhibition, % at 5 µM. hit rate 0.07% among 110,000. J774A.1 macrophage IgG-bead phagocytosis, imaging;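 active means inhibition above the mean of the plate negative controls plus 5 SD, cut at about 13% in these data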;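 further: phagocytic index as fraction of beads internalized from green versus red external bead signal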
sdo1 growth = compounds rescuing growth of sdo1-depleted yeast, bone marrow failure model; S. cerevisiae sdo1-depleted JHY4D growth rescue, OD600 30 h; hits give high values; pdr5 snq2 efflux-pump mutant strain; z-score at 10 µM; hit rate 0.21% among 140,000;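 active means z-score above 3 at both the 24 hr and the 30 hr optical density reads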
cytoskel mod = alters cytoskeleton assembly in HUVEC cells; hit rate 0.18% among 91,000; AID 836; HUVEC TNFa F-actin phalloidin imaging, high content; inhibition, % at 2 µM;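 active means inhibition above the batch mean plus 3 SD and confirmed as a hit by visual image inspection, cut at about 30% in these data, passing the limit was not always enough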
E-sel TNF inh = blocks E-selectin expression induced by TNF alpha. HUVEC TNFa-induced E-selectin immunofluorescence, high content. inhibition, % at 2 µM. hit rate 0.71% among 120,000. AID 1246;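 active means inhibition above the batch mean plus 3 SD, and confirmed as a hit on visual image review, cut at about 43% in these data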
Large screens that a line does not name were inactive; [ ] = another dose, or the depositor's remark. This is a sample that favours compounds with a hit; in the whole collection about 0.96% have one here.

N#Cc1cccc(-n2c(-c3ccccc3)nnc2-c2ccccc2)c1C#N	E-sel TNF inh 100
COc1ccc(CS(=O)(=O)/C(Cl)=C(/Cl)C(=O)Nc2ccc(OC)nc2)cc1	E-sel TNF inh 95
Cc1cc(C)cc(OCC(=O)NCc2nc(-c3ccccc3)no2)c1	Phagocyt inh 23
O=C(NCn1ccc(=O)[nH]c1=S)c1ccccc1	none
CCn1c(C(=O)N2CCCC(C(=O)NCCCc3ccccc3)C2)cc2sccc21 (stereo unspecified)	sEH inh 94 (no result: Phagocyt inh)
CCOC(=O)C1C(c2cc(OC)c(O)c(OC)c2)NC(=S)NC1(O)C(F)(F)F (stereo unspecified)	E-sel TNF inh 72 (no result: sEH act, sEH inh, cytoskel mod)
OC(CN1c2ccccc2Sc2ccccc21)Cn1nnc2ccccc21 (stereo unspecified)	none
Cn1c(=O)c2c(n(Cc3ccccc3)c1=O)NC(=O)C2CC(=O)NCc1cccc(Cl)c1 (stereo unspecified)	none
N#Cc1cc2c(nc1SCC(=O)Nc1sc3c(c1C#N)CCC3)CCCC2	none (no result: sEH act, sEH inh, Phagocyt inh, E-sel TNF inh)
N=c1oc2ccccc2cc1-c1nc2ccccc2c(=O)[nH]1	none
CC(C)C12CN3CC(C(C)C)(CN(C1)C3c1ccccc1)C2O (stereo unspecified)	sEH act 39
CCCCNC(=O)CNC(=S)N(CCCN1CCOCC1)Cc1cccs1	none (no result: sEH act, sEH inh, cytoskel mod)
CCN(CC)C(=S)Nc1ccc(Cl)c(Cl)c1	none (no result: sEH act, sEH inh, cytoskel mod, E-sel TNF inh)
CCOC(=O)c1cc(-c2ccccc2)sc1NC(=O)C(C)C	none (no result: sEH act, sEH inh, cytoskel mod)
Cc1ccc2c(c1)nnn2C1CCN(C(=O)C23CC4CC(CC(C4)C2)C3)CC1	none (no result: Phagocyt inh)
N#CC(C#N)=C1C=CC=CN1/C(=C\c1ccccc1Cl)C(=O)c1ccccc1	E-sel TNF inh 69 (no result: sEH act, sEH inh, cytoskel mod)
CS(=O)(=O)c1ccc(S(=O)CC(=O)OCc2ccccc2)c([N+](=O)[O-])c1 (stereo unspecified)	E-sel TNF inh 100 (no result: sEH act, sEH inh, Phagocyt inh, sdo1 growth, cytoskel mod)
Oc1ccc(-c2csc(-c3ccccc3)n2)cc1O	E-sel TNF inh 51
O=C(Nc1ccc2c(c1)OCO2)C1CC(c2ccc(F)cc2)=NO1 (stereo unspecified)	none
O=C(O)C1C2CCC(C2)C1C(=O)NCCC1=CCCCC1 (stereo unspecified)	none (no result: sEH act, sEH inh, cytoskel mod)
Cc1nn(Cc2ccccc2Cl)c(C)c1NC(=O)NC12CC3CC(CC(C3)C1)C2	sEH inh 91 (no result: Phagocyt inh)
CCOc1ccc(C(=O)NC(=S)Nc2ccccc2N2CCCCC2)cc1[N+](=O)[O-]	none (no result: sEH act, sEH inh, Phagocyt inh, cytoskel mod)
Cn1cnnc1SCC(=O)Nc1sc2c(c1C#N)CCCCC2	none (no result: Phagocyt inh)
C=CCNC(=O)CSc1n[nH]c(-c2cc(Cl)ccc2OC)n1	none (no result: sEH act, sEH inh, Phagocyt inh, sdo1 growth, cytoskel mod)
Cc1ccc(OCc2nnc(SCC(=O)c3cccc([N+](=O)[O-])c3)n2C)cc1	none
Cc1ccc(OCCOCCN(C)C)c(Cl)c1	none (no result: sEH act, sEH inh, cytoskel mod, E-sel TNF inh)
COc1ccc(-c2nc(-c3cccs3)c(-c3cccs3)[nH]2)cc1O	none (no result: sEH act, sEH inh, E-sel TNF inh)
COc1ccc(CNC(=O)c2cnn3c(C(F)F)cc(C)nc23)cc1OC	none (no result: sEH act, sEH inh, cytoskel mod)
Cc1ccc(OCCn2cc(Br)c(=O)[nH]c2=O)cc1	none
O=C(NCCC1=CCCCC1)NC12CC3CC(CC(C3)C1)C2	sEH inh 97 (no result: Phagocyt inh)
CC1CCN(C(=O)CCc2ccc(S(=O)(=O)NC(C)(C)C)cc2)CC1	none
CC(C)/C=C1\CCCCC1N(C)C(=O)NC(C)C (stereo unspecified)	none (no result: E-sel TNF inh)
Cc1ccc2nc(N/C(N)=N/S(=O)(=O)c3ccc([N+](=O)[O-])cc3)nc(C)c2c1	none (no result: sEH act, sEH inh, cytoskel mod, E-sel TNF inh)
O=C(CCc1ccccc1)NCCC1=CCCCC1	E-sel TNF inh 75 (no result: sEH act, sEH inh, cytoskel mod)
Cn1c(C(=O)N2CCCC(C(=O)NCCCSC3CCCCC3)C2)cc2sccc21 (stereo unspecified)	sEH inh 92
COC(=O)c1cnc(SCc2ccc(C)cc2)n1C	E-sel TNF inh 69 (no result: sEH act, sEH inh, Phagocyt inh, sdo1 growth, cytoskel mod)
C=CCN(CC=C)C(=O)Nc1cc(Cl)ccc1OC	E-sel TNF inh 53
COc1ccccc1NCC(=O)NNCC(=O)Nc1ccc(F)c(Cl)c1	none (no result: sEH act, sEH inh, Phagocyt inh, sdo1 growth, cytoskel mod)
CCCc1nnc(SCC(=O)N2CCCCC2)n1CC1CCCO1 (stereo unspecified)	none (no result: Phagocyt inh)
CC(C)(C)NS(=O)(=O)c1ccc(CCC(=O)N2CCOCC2)cc1	Phagocyt inh 22[artifact]
O=C(CS(=O)c1ccc(C(F)(F)F)cc1[N+](=O)[O-])Oc1ccccc1 (stereo unspecified)	E-sel TNF inh 84
Cn1c(=O)[nH]c(=O)c2c1nc(NCc1ccco1)n2Cc1ccccc1Cl	none (no result: sEH act, sEH inh, Phagocyt inh, sdo1 growth, cytoskel mod)
C=CCc1cccc(C2Nc3ccccc3C(=O)N2O)c1O (stereo unspecified)	E-sel TNF inh 62 (no result: Phagocyt inh)
N#Cc1ccc(-n2c(-c3ccccc3)nnc2-c2ccccc2)cc1C#N	none (no result: Phagocyt inh)
O=C(NC1CC1)c1ccc(S(=O)(=O)NCC2CCCCC2)cc1	cytoskel mod 55 (no result: Phagocyt inh)
CCOC(=O)c1c(C)oc2cc3c(C(=O)OCC)c(C)oc3cc12	none (no result: Phagocyt inh, sdo1 growth)
CCn1c(=O)c2c(n3cnnc13)-c1ccccc1CC21CCCCC1	cytoskel mod 41
Cc1ccc(C(C)n2cc(C(=O)NCCN3CCN(C)CC3)nn2)cc1 (stereo unspecified)	E-sel TNF inh 71 (no result: sEH act, sEH inh)
CCc1cccc(CC)c1N(COC)C(=O)Cn1nnc2ccccc21	none
O=C(N/N=C\c1ccc(Cl)s1)c1cccs1	sEH inh 94
Cc1c(C(=O)NCc2ccccn2)sc2nc(-c3ccc(F)cc3)cn12	none (no result: Phagocyt inh)
CCOc1ccccc1-c1c2cc(O)c(=O)cc-2oc2cc(O)c(O)cc12	none (no result: sEH act, sEH inh, cytoskel mod)
CCc1cccc(CC)c1N(COC)C(=O)Cn1ccccc1=N	cytoskel mod 79
O=C(NCCNC1CCC(c2ccccc2)CC1)c1cccs1 (stereo unspecified)	none (no result: sEH act, sEH inh, Phagocyt inh, sdo1 growth, cytoskel mod)
Cc1ccc(NC(=S)NCCN2CCOCC2)cc1C	sEH act 38 (no result: Phagocyt inh)
CCc1cc(OCCOCCN(C)C)ccc1Cl	E-sel TNF inh 92 (no result: sEH act, sEH inh, cytoskel mod)
Cc1ccc2c(c1)nnn2C1CCN(C(=O)NC23CC4CC(CC(C4)C2)C3)CC1	sEH inh 85
CCN1CCCC1CNC(=O)c1cc(OC)c(OC)c(OC)c1 (stereo unspecified)	none (no result: Phagocyt inh)
COCCn1c(SCC(=O)c2ccc(Cl)cc2)nnc1C(C)C	E-sel TNF inh 71
N#Cc1ccc(NC(=O)C2CC(c3ccc(F)cc3)=NO2)cc1 (stereo unspecified)	E-sel TNF inh 93
COc1ccc(NC(=O)C2CCCN2S(=O)(=O)c2ccc(C)cc2)cc1 (stereo unspecified)	none
Cc1ccc(C)c(N2CCN(CC(=O)Nc3ccc([N+](=O)[O-])cc3C(=O)Nc3ccccc3F)CC2)c1	none
C/C(CC(=O)N(C(C)C)C(C)C)=N\NC(=O)c1ccccc1Br	none (no result: sEH act, sEH inh, cytoskel mod, E-sel TNF inh)
O=C(Cc1ccccc1)NCCC1=CCCCC1	none (no result: sEH act, sEH inh, cytoskel mod)
CCOC(=O)c1cc(-c2ccccc2)sc1NC(=S)Nc1cccc(C)n1	E-sel TNF inh 54
O=C(COc1ccccc1N1C(=O)c2ccccc2C1=O)c1ccc(Cl)cc1	Phagocyt inh 6.1[artifact]
COC(=O)c1ccc(S(=O)(=O)NCc2cccc(OC)c2)n1C	E-sel TNF inh 64
